This note sets out measurements from PubChem BioAssay.

The structures appear in SMILES notation. Values joined by “and” are separate entries in the source; they are usually repeats but may differ in a detail not shown here. Equal values may be shown once. Active and inactive are the calls of the source. Unless noted, the rule behind the calls is not given here.

Assay [1] can be described thus: compounds altering circadian rhythm period length – cell-based, LOPAC library, luminescence reporter (AID 2774).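 Note: values are relative to mean of DMSO wells on each plate.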 The conditions noted are these: circadian reporter cells, at 7 µM, actives lie on both sides.
For assay [2], the system named is Hepatitis C virus NS3 helicase. The assay is described as follows: blockers of NS3h binding to ssDNA – biochemical, fluorescence polarization, LOPAC1280 library, primary screen (AID 687035; in the data active = inhibition above about 37%). The conditions noted are these: Purified HCV NS3 helicase, Cy5-dT15 ssDNA binding fluorescence polarization; stronger effect = higher value; concentration not given here.
Assay [3] can be described thus: compounds altering Cy5-DNA-NS3h complex signal – biochemical, LOPAC1280, artefact control for HCV NS3 helicase inhibitor project (AID 687037). The conditions noted are these: Cy5-DNA-NS3h complex fluorescence interference counterscreen. On the technique in general: A counterscreen serves to expose hits that act by an unwanted route or on another target.
The nature of assay [4]: EMT-state selective cytotoxicity in co-culture – imaging, PC-3E GFP, TEM4-18 mCherry, primary screen (AID 1345086;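 active = compounds killing one labelled cell type while sparing the other, by normalised counts and ratio limits, not self-fluorescent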;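 for all read-outs here: cells exposed to compound for 72 h before imaging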;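 for red/green cell ratio (normalised): normalised mesenchymal count divided by normalised epithelial count so high means epithelial killing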). As to conditions: PC-3E GFP / TEM4-18 mCherry co-culture, imaging cell counts, at 1 µM; for red/green cell ratio (normalised): actives lie on both sides, counts scaled to control wells, 1 = unselective.
The nature of assay [5]: viability loss with induced miR-34 in A549 – imaging, A549 dox-inducible miR-34, nuclei and caspase counts, primary screen (AID 1347080;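 active = compounds whose cell count with miR-34 switched on is under 0.7 times the count with it off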). As to conditions: A549 miR-34 inducible, Hoechst nuclei count, 48 h.
Assay [6] can be described thus: blockers of cellular phospholipid synthesis – cell-based, LOPAC library, screen 4, primary screen (AID 1347384). The conditions noted are these: animal cells, phospholipid biosynthesis inhibition screen; at 10 µM.
For assay [7], the target named is Mitogen-activated protein kinase 7 (Homo sapiens) (UniProt Q13164). Kind of assay: Gal4-ERK5 driven luciferase induction – cell-based, HTS, primary screen (AID 1508626;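 active = luciferase signal above three times the same-plate solvent-only control wells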;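 note: luciferase driven by Gal4-ERK5 fusion binding five Gal4 sites before minimal TATA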). As to conditions: HeLa Gal4-ERK5 transactivation, 18 h, at 5 µM, stronger effect = higher value.
Chain of Mitogen-activated protein kinase 7 (Homo sapiens) (Q13164 whole entry, looked up, the tested form may be a part): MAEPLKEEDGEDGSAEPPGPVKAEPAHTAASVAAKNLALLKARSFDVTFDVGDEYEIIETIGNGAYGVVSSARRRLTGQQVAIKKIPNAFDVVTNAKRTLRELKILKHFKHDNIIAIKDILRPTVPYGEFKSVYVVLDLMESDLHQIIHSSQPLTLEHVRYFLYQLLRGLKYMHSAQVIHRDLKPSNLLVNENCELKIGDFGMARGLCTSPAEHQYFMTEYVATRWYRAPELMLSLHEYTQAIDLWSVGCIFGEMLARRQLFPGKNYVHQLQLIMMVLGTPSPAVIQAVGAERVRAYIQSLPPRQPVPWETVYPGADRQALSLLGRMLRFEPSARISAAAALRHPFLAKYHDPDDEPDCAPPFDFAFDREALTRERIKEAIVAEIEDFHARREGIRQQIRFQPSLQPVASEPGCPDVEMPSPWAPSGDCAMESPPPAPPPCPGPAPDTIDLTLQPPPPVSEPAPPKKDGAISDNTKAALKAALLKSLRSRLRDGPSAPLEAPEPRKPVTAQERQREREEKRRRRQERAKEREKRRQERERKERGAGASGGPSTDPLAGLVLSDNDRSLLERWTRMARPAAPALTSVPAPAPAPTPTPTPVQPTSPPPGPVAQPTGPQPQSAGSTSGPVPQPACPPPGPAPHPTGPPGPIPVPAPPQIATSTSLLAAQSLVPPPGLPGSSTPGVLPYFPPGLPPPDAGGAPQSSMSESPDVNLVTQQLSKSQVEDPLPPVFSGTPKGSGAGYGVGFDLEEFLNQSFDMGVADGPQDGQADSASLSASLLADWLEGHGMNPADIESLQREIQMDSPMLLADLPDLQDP
Assay [8] in a line: galactose survival enhancers in mitochondrial complex I cybrids – cell-based, galactose medium, ATP luminescence, primary screen (AID 1645843;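 active = z-score of at least 1.8 in each of two replicates, scored against plate mean and spread of sample wells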;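 note: positive z means more ATP and so rescue of galactose-driven cybrid death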). As to conditions: complex I mutant cybrid cells, 72 h, stronger effect = higher value.
Assay [9] is described as follows: P. berghei load reduction in hepatocytes – cell-based, HepG2, luciferase luminescence, HepG2 viability, primary screen (AID 624349; in the data active = parasite load remaining mostly below about 12%, no sharp cut-off; inactive = mostly above about 10%;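 note: 100% = mean of DMSO negative control wells on the same plate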). As to conditions: P. berghei liver stage in HepG2, luciferase luminescence, concentration not given here; parasite load remaining: stronger effect = lower value; viability: measured here: HepG2 viability without parasites.
Assay [10] can be described thus: MELAS cybrid and Rieske KO viability enhancers – cell-based, MELAS cybrids, Rieske KO mouse fibroblasts, CellTiter-Glo, primary screen (AID 1508586;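 active = mean z-score across replicates of 1.96 or higher in either the MELAS or the Rieske mutant cell line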;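 note: z relative to plate mean and SD of compound and empty wells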). The conditions noted are these: low glucose. For orientation: In ATP-based viability assays light output follows the ATP content of the culture.
The target of assay [11] is NAD(+) hydrolase SARM1 (Homo sapiens) (UniProt Q6SZW1). Kind of assay: blocking NAD cleavage by SARM1 SAM-TIR – cell lysate, NAD-Glo luminescence (AID 1508614;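 active = compound whose remaining NAD level is above about 45 nM, limit read from the data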;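 note: higher remaining NAD means stronger inhibition of SARM1 NADase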). As to conditions: SAM-TIR HEK293T lysate NADase, at 1 µM, stronger effect = higher value.
Chain of NAD(+) hydrolase SARM1 (Homo sapiens) (Q6SZW1 whole entry, looked up): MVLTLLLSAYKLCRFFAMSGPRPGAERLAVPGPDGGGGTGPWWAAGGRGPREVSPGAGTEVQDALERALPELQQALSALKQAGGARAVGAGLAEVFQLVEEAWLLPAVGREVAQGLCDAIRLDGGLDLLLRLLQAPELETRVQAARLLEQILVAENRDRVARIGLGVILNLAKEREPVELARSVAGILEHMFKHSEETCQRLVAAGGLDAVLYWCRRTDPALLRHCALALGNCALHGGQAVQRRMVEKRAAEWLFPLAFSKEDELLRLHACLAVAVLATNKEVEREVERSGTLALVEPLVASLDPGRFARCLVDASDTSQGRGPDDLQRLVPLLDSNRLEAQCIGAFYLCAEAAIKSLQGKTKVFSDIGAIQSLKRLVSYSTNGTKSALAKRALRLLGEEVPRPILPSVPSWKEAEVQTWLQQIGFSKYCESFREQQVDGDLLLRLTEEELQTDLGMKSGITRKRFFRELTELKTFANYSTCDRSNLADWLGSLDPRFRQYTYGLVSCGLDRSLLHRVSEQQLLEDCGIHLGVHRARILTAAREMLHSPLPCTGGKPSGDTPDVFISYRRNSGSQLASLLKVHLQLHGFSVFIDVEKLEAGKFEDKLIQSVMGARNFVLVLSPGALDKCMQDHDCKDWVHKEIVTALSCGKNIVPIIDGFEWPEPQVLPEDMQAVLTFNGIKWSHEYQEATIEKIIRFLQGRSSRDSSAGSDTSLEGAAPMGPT
Where [12] appears, read: measured here: epithelial PC-3E GFP cell survival.
Setting [13] is: measured here: mesenchymal TEM4-18 mCherry cell survival.
Where [14] appears, read: stronger effect = lower value, cell number ratio, induced over uninduced.
Setting [15] is: measured here: relative caspase fold change +Dox/-Dox.
Setting [16] is: measured here: total cells with miR-34 induction, stronger effect = lower value.
Setting [17] is: measured here: total cells without miR-34 induction.
The mark [18] stands for this setting: MELAS cybrid survival, CellTiter-Glo 48 h, stronger effect = higher value.
Setting [19] is: Rieske KO mouse fibroblast survival, CellTiter-Glo 72 h.

Broadly, the inhibition is the relative decrease from the control value, in per cent. Consider `O=C(O)c1ccccc1Nc1ccccc1`, for which, in assay [1], the period change is -0.04 h (inactive). Also, in assay [2], the inhibition is 0% (inactive). Besides, the fluorescence ratio (interference) in assay [3] is 0.9 (inactive). Also, the red/green cell ratio (normalised) in assay [4] is 0.96 (inactive). The normalised cell number in assay [4] (setting [12]) turned out to be 1.09; in assay [4] (setting [13]) it was 1.05. The fold change was 1.06 (inactive) and 0.981 (inactive) in assay [5] (setting [14]); 2.67 and 0.812 in [5] (setting [15]). For the same compound, the cell count in assay [5] (setting [16]) is 10300 and 5440; in assay [5] (setting [17]) it was 9720 and 5550. The call in assay [6] was inactive. For the same compound, the luciferase signal in [7] is 24 AU (inactive). Further, in assay [8], the z-score is 2.06 (active).

As usually defined, the viability is a read-out of living cells in per cent, often relative to untreated cells. Turning to `c1ccc(C2CN3CCSC3=N2)cc1` (stereo not given), the period change in assay [1] is 0.075 h (inactive). Further, the parasite load remaining in assay [9] was 183% (inactive) and 71.5% (inactive). In addition, in assay [9], the viability was 108% and 76.2%. The inhibition in [2] was -2% (inactive). Besides, the fluorescence ratio (interference) in assay [3] was 1 (inactive). Moreover, the red/green cell ratio (normalised) in assay [4] was 1.29 (inactive) and 1 (inactive). The normalised cell number was 0.85 and 1.04 in assay [4] (setting [12]); 1.1 and 1.05 in [4] (setting [13]). Further, the fold change in assay [5] (setting [14]) is 0.894 (inactive) and 0.914 (inactive) and 0.823 (inactive); in [5] (setting [15]), 2.54 and 0.996 and 1.2. The cell count in assay [5] (setting [16]) was 8980 and 9120 and 8770; in assay [5] (setting [17]), 10000 and 9980 and 10700. In addition, the call in [6] was inactive. Further, the z-score was 0.49 (inactive) in assay [10] (setting [18]), 0.36 in assay [10] (setting [19]) and 0.64 (inactive) in assay [8]. In addition, the remaining NAD in assay [11] was 10 nM (inactive).

Turning to `CC[C@H]1OC(=O)[C@H](C)[C@@H](O[C@H]2C[C@@](C)(OC)[C@@H](O)[C@H](C)O2)[C@H](C)[C@@H](O[C@@H]2O[C@H](C)C[C@H](N(C)C)[C@H]2O)[C@](C)(O)C[C@@H](C)[C@@H]2N[C@@H](COCCOC)O[C@H]([C@H]2C)[C@]1(C)O`, the parasite load remaining in assay [9] was 193% (inactive) and 158% (inactive) and 59.8% (inactive). Besides, the viability in [9] is 113% and 86.5% and 194%. Moreover, the red/green cell ratio (normalised) in [4] was 0.74 (inactive). In addition, the normalised cell number in assay [4] (setting [12]) was determined as 1.25; in assay [4] (setting [13]), 0.93. Moreover, the fold change in assay [5] (setting [14]) is 0.867 (inactive) and 0.854 (inactive); in assay [5] (setting [15]) it was 0.963 and 2.6. Further, the cell count in assay [5] (setting [16]) was 8760 and 11500; in assay [5] (setting [17]), 10100 and 13500. Also, the z-score in assay [10] (setting [18]) was -1.14 (inactive); in [10] (setting [19]), -0.393. In addition, the remaining NAD in [11] is 10 nM (inactive). Further, in assay [7], the luciferase signal is 44 AU (inactive).

On to `O=C(O)C1=CC(=C(c2ccc(O)c(C(=O)O)c2)c2ccc(O)c(C(=O)O)c2)C=CC1=O`, for which the period change in assay [1] is -0.145 h (inactive). For the same compound, the inhibition in assay [2] is 96% (active). In [3], the fluorescence ratio (interference) is 1 (inactive). In addition, the red/green cell ratio (normalised) in assay [4] is 1.1 (inactive). Besides, the values for the normalised cell number in assay [4] (setting [12]) and in assay [4] (setting [13]) were 1.19 and 1.31, respectively. Also, the fold change in assay [5] (setting [14]) is 1.06 (inactive); in assay [5] (setting [15]), 1.49. Moreover, the figures for the cell count in assay [5] (setting [16]) and in assay [5] (setting [17]) were 8760 and 8290, respectively. In assay [6], the call was inactive. Also, the luciferase signal in assay [7] was 12 AU (inactive). For the same compound, the z-score in assay [8] was 5.43 (active).

`O=C(O)C1CCCNC1` (stereo not given): the period change in assay [1] is 0.19 h (inactive). Besides, in assay [9], the parasite load remaining was 89.7% (inactive). Moreover, in assay [9], the viability is 95.9%. Further, in [2], the inhibition is 0% (inactive). In addition, in assay [3], the fluorescence ratio (interference) is 0.9 (inactive). For the same compound, the red/green cell ratio (normalised) in assay [4] is 0.84 (inactive). Besides, the normalised cell number in assay [4] (setting [12]) is 1.28; in [4] (setting [13]) it was 1.08. The fold change in [5] (setting [14]) was 0.976 (inactive) and 0.953 (inactive); in [5] (setting [15]) it was 1.22 and 0.942. Further, the cell count in [5] (setting [16]) was 9840 and 8650; in assay [5] (setting [17]) it was 10100 and 9080. Moreover, in [6], the call was inactive. Besides, the z-score in [8] is 0.695 (inactive).
